# G9a inh – G9a (human) methyltransferase inhibition; Q96KQ7; Potency, µM (top dose mostly 102 µM), for inactives: at the highest dose activity, negative = inhibition, most hits filed as inhibitors; 350,000 tested, 8.8% active; G9a H3K9 monomethylation, AlphaScreen, 2 h; note: % is set by controls: 0 for no effect and ±100 for the full control effect; nearly all actives have a fitted effect of over 75% in size
#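 Signal arises when biotinylated H3K9 peptide, once monomethylated, bridges streptavidin donor and antibody-captured acceptor beads. Enzyme at 20 nM was preincubated 15 min with test compounds; peptide 500 nM and SAM 20 uM then reacted for 2 h.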
# BAZ2B inh – blocks human BAZ2B; 360,000 tested, 4.4% active; AlphaScreen BAZ2B-H3K14Ac peptide displacement; Q9UIF8; Potency, µM (doses to about 114 µM), without a hit: top-dose activity change, negative = inhibition, usual class: inhibitors; note: % is set by controls: 0 for no effect and ±100 for the full control effect; nearly all actives have a fitted effect of over 60% in size
#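 In this displacement format the biotinylated H3(5-23) peptide acetylated at Lys14 serves as ligand at 50 nM, with BAZ2B at 50 nM in PBS pH 7.4 containing 0.01% Tween-20. Donor and acceptor beads are 10 ug/mL final.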
# GLS inhibitor – glutaminase GLS (human) inhibition. O94925. Potency, µM (titrated, usually from 45.5 µM), inactives show at the top dose activity change, negative = inhibition, most hits filed as inhibitors. AID 624170. 410,000 tested, 0.21% active. GLS enzymatic activity, qHTS titration; note: % is set by controls: 0 for no effect and ±100 for the full control effect
#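 Enzyme dispensed in phosphate buffer (45 mM, pH 8.2, 0.02% Tween-20), compounds pinned in, then 1 mM L-glutamine solution and the glutamate oxidase–HRP–Amplex Red mix added; fluorescence read immediately and again after 30 min at room temperature.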
# JMJD2A Tudor – inhibitors of human JMJD2A Tudor domain. O75164. Potency, µM (doses to about 114 µM), without a hit: at the highest dose activity change, negative = inhibition, usual class: inhibitors. AlphaScreen JMJD2A-Tudor / H3K4me3 peptide binding. 390,000 tested, 4.4% active; note: % is set by controls: 0 for no effect and ±100 for the full control effect; nearly all actives have a fitted effect of over 50% in size
# HP1b binding inh – HP1-beta chromodomain-methylated histone interaction inhibition; 390,000 tested, 0.56% active; AID 540317; Potency, µM (highest dose often 114 µM), without a hit: at the top dose activity change, negative = inhibition, usual class: inhibitors; P83916; AlphaScreen HP1-beta / biotin-H3K9me3 peptide binding; note: nearly all actives have a fitted effect of over 70% in size
#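 AlphaScreen: HP1-beta (50 nM) preformed 30 min with biotin-H3(1-18)K9me3 peptide (50 nM) in PBS pH 7.4, 0.01% Tween-20. Compound added for 30 min at RT, then streptavidin donor/nickel chelate acceptor beads (10 ug/mL) for 30 min.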
# Starred values were filed as active, the others as inactive; ? = inconclusive; nt = no result given; [ ] = dose if it differs, or a comment. A selection: hits, their analogues and other compounds. The true share with any hit is near 10%. Calls come from the whole dose curve; as a rule, active = well fitted curve in the direction sought with a large enough effect; inconclusive = small, poorly fitted or top-dose-only effect, or another doubt; inactive = no such curve, though single readings can be large; an effect the other way counts as inactive or inconclusive. Potency is the fitted concentration of half-maximal effect.
SMILES,G9a inh,BAZ2B inh,GLS inhibitor,JMJD2A Tudor,HP1b binding inh
O=[N+]([O-])c1cccc(-c2nc(N3CCOCC3)c3ccccc3n2)c1,nt,-3.0%,nt,nt,nt
S=c1[nH]nc(CCCc2n[nH]c(=S)o2)o1,nt,-28.6%,0.0%,2.82µM*,?
COc1cc(C2C(C#N)=C(N)Oc3cc(C)n(Cc4ccccn4)c(=O)c32)cc2c1OCO2 (configuration not stated),50.1µM*,?,nt,nt,nt
CCc1ccc(C(=O)NNc2ccc(S(N)(=O)=O)cc2)cc1,22.4µM*,-0.4%,?,-7.3%,16.5%
Cc1cc(NS(=O)(=O)c2ccc(Nc3nc(-c4ccc(C)c(C)c4)cs3)cc2)no1,?,?,9.8%,56.2µM*,-36.8%
N#C/C(=C\c1ccc(OCc2ccc(Cl)cc2)cc1)C(=O)Nc1cccc(C(=O)O)c1,?,56.2µM*,79.1%,?,9.9%
COc1ccc2oc(=O)cc(CN3CCN(C(=O)c4ccccc4F)CC3)c2c1,-4.4%[59 µM],-2.0%,0.1%,-17.6%,?
CCCCN(Cc1ccc(Cl)c(Cl)c1)c1ccc(Br)cn1,nt,nt,nt,106.1%,165.4%
COc1ccc(-n2c3c(cc(-c4nc(-c5ccc(Cl)cc5)cs4)c2=O)C(=O)CC(C)(C)C3)cc1,4.47µM*,?,2.0%,-14.0%,46.1%
COc1cc(OC)c(NC(=O)CCNC(=O)Cn2ccc3ccccc3c2=O)cc1Cl,4.3%[0.0925 µM],12.8%,-2.9%,-18.2%,42.2%
Cc1ccccc1C(=O)Nc1cccc(C(=O)Nc2ccccc2C(=O)O)c1,12.7%,9.5%,-2.4%,6.6%,39.8%
CSc1nc2nccc(-c3ccc(Cl)cc3)n2n1,8.5%[59 µM],4.2%,2.8%,3.7%,20.6%
CSCCC1NC2(C(=O)Nc3c(Cl)cccc32)[C@@H]2C(=O)N(C3CCCC3)C(=O)[C@H]12 (some centres not stated),70.8µM*,-23.7%,-23.5%,?,3.8%
O=[N+]([O-])c1cccc2ccc(/C=C/c3ccc(Cl)cc3)nc12,79.4µM*,57.2%,6.3%,?,-30.6%
CCOC(=O)c1cnc2ccccc2c1Nc1cc(C(=O)O)ccc1C,50.1µM*,-0.6%,0.7%,-3.0%[11.4 µM],48.6%
COc1ccccc1-c1nc(S(=O)(=O)c2ccc(Cl)cc2)c(N(C)C)o1,2.82µM*,?,1.7%,?,?
O=C(Cc1ccc(S(=O)(=O)N2CCOCC2)s1)Nc1ccc(N2CCOCC2)cc1,?,nt,35.1%,-27.0%[57.1 µM],-6.7%
CC(C)CCN1NC2(CCCC(C)C2)NC1=S (configuration not stated),22.4µM*,-17.1%,-2.0%,-5.0%,34.4%
Cc1ccccc1C(=O)Nc1c(C(=O)Nc2cccc(F)c2)oc2ccccc12,3.2%[59 µM],-5.6%,2.9%,-5.0%,27.3%
O=C(Nc1n[nH]c(=S)s1)c1ccco1,1.41µM*,?,-13.1%,3.55µM*,?
CCc1nc2ccccc2c(C(=O)OCC(=O)N(C)Cc2ccccc2)c1C,nt,nt,0.6%,5.0%,69.1%
CC(C)(C)C(=O)OCOP(=O)(OCOC(=O)C(C)(C)C)C(C)(Oc1ccc(O)cc1)P(=O)(OCOC(=O)C(C)(C)C)OCOC(=O)C(C)(C)C,3.55µM*,nt,nt,nt,nt
Cc1cccc(C)c1NC(=O)CC(NCc1ccco1)C(=O)O (configuration not stated),-40.1%[12.7 µM],-33.9%,-3.8%,20µM*,13.1%
Cn1c(-c2csc(-c3ccccc3)n2)n[nH]c1=S,-135.7%[59 µM],-18.2%,-26.8%,28.2µM*,-5.1%
Cc1noc(/C=C/c2cccnc2)c1[N+](=O)[O-],44.7µM*,-23.3%,-21.4%,-10.0%,26.1%
SMILES,G9a inh,BAZ2B inh,GLS inhibitor,JMJD2A Tudor,HP1b binding inh
COc1ccc(C(=O)NCCc2c[nH]c3ccccc23)cc1S(=O)(=O)N1CCCCC1C (configuration not stated),2.82µM*,-39.0%,19.1%,?,-11.2%
O=C(CCc1ccccc1)c1c(O)cc(O)cc1O,11.6%[12.7 µM],-2.7%,33.9%,?,-4.5%
CCOC(=O)c1ccccc1NC(=O)CSc1nc(=O)[nH]c2c1CCCC2,7.5%[59 µM],-11.0%,-6.0%,-11.4%,25.6%
COc1ccc2[nH]c(O)c(N=NC(=O)c3ccc(NS(=O)(=O)c4cccs4)cc3)c2c1,-2.9%[12.7 µM],50.1µM*,-5.7%,?,23.9%
O=C(CN1C(=O)NC2(CCCCCC2)C1=O)NCc1ccccc1Cl,nt,nt,-0.1%,3.0%,35.7%
S=C(Nc1cccc(Cl)c1)N1CCN(c2ccccn2)CC1,nt,5.8%,-6.8%,-11.8%,37.8%
C=CCC1Cc2c(Br)cccc2C(CC=C)N1 (configuration not stated),?,1.5%,0.0%,12.3%,42.5%
c1ccc(-c2nc(N3CCCCCC3)c3ccccc3n2)nc1,-31.1%,50.1µM*,18.9%,?,35.7%
O=C(COc1ccc(Cl)cc1Br)NC1CC1,39.6%[12.7 µM],8.0%,6.4%,-5.1%,21.3%
Cc1cc(C)n(-c2ccc(Cl)c(C(=O)OCC(=O)N3CCCCC3C)n2)n1 (configuration not stated),?,-0.5%,3.2%,-18.7%,48.0%
O=C(NCCc1ccc(C(F)(F)F)cc1)C1CCC(=O)N(C2CC2)C1 (configuration not stated),47.0%,0.9%,-8.3%,0.0%,33.3%
CN(C)c1ccc(CNc2nc(-c3ccccc3)nn2S(C)(=O)=O)cc1,28.2µM*,35.5µM*,0.0%,56.2µM*,?
CCOc1ccc(CC(C(N)=O)C(N)=O)cc1,7.4%,-4.8%,-5.3%,0.7%,39.0%
O=C(C[C@H]1C[C@H](C(=O)N2CCCCC2)[C@@]2(CCc3ccccc3)c3[nH]c4ccc(Cl)cc4c3CCN2C1=O)NCCCn1ccnc1,nt,nt,-4.7%,35.5µM*,-23.4%
CCN(CC(=O)Nc1ccc2c(c1)OCCO2)CC(=O)Nc1ccccc1C(F)(F)F,nt,nt,0.3%,5.01µM*,28.2µM*
COc1ccc(-n2cc(C(=O)NCc3ccccc3)c3ccccc3c2=O)cc1,?,-31.5%,-3.8%,?,18.3%
COC(=O)NNC(=S)Nc1cc(OC)ccc1OC,44.7µM*,?,3.8%,?,-8.7%
COc1ccc2c(c1)CCc1sc(NC(=O)c3cccc(Br)c3)nc1-2,10µM*,-0.5%,5.2%,?,-13.7%
COc1ccc(NC(=O)N(C2CCCCC2)C(C)c2cccnc2)c(OC)c1 (configuration not stated),-9.4%[59 µM],-27.6%,28.7%,-27.6%,10.8%
COc1cc(/C=N/n2c(COc3ccccc3)n[nH]c2=S)cc(Br)c1O,1.26µM*,-29.3%,0.3%,12.6µM*,-19.2%
O=C(c1cc(COc2ccc(-n3cncn3)cc2)on1)N1CCCC1,nt,nt,-11.5%,-6.0%,34.0%
